Several values for one entry are separate records, joined by “and”; a condition that tells them apart may be missing. Equal entries are not always repeated. The source holds several records for some structures; these can differ, active in one and inactive in another. Activity calls are given as the source filed them. Cut-off read from the data, not from the text of the source, unless noted: active = inhibition above about 80%; inactive = the rest.
Experiment: growth inhibition, single agents and combos, ICB984, cell-based, cisplatin or BGB combos, synergistic combos for chromothripsis tumors (AID 1671451; call rule not given here;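 note: 0% = vehicle DMSO and 100% = killing by high DMSO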)
Conditions: ICB984 medulloblastoma cells, drug combinations, BGB IC40 combo, at 0.005 µM, stronger effect = higher value
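Note: cells exposed for 96 hours before readout.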

Row | Structure (SMILES) | inhibition
1 | COc1cc([C@@H]2c3cc4c(cc3[C@@H](O[C@@H]3O[C@@H]5CO[C@@H](c6cccs6)O[C@H]5[C@H](O)[C@H]3O)[C@H]3COC(=O)[C@H]23)OCO4)cc(OC)c1O | -28.7% and -5.88%
2 | COc1cc(NS(C)(=O)=O)ccc1Nc1c2ccccc2nc2ccccc12 | 3.68% and -48.5%
3 | N=c1ccn2c(n1)O[C@H]1[C@H](O)[C@@H](CO)O[C@H]12 | -39.5%

Same assay, conditions: ICB984 medulloblastoma cells, drug combinations, BGB IC40 combo, at 0.05 µM, stronger effect = higher value

Row | Structure (SMILES) | inhibition
4 | COc1cc([C@@H]2c3cc4c(cc3[C@@H](O[C@@H]3O[C@@H]5CO[C@@H](c6cccs6)O[C@H]5[C@H](O)[C@H]3O)[C@H]3COC(=O)[C@H]23)OCO4)cc(OC)c1O | -11.6% and -12.3%
5 | COc1cc(NS(C)(=O)=O)ccc1Nc1c2ccccc2nc2ccccc12 | 39.5% and 18.4%
6 | N=c1ccn2c(n1)O[C@H]1[C@H](O)[C@@H](CO)O[C@H]12 | -9.88%

Same assay, conditions: ICB984 medulloblastoma cells, drug combinations, at 0.5 µM, stronger effect = higher value

Row | Structure (SMILES) | inhibition
7 | COc1cc([C@@H]2c3cc4c(cc3[C@@H](O[C@@H]3O[C@@H]5CO[C@@H](c6cccs6)O[C@H]5[C@H](O)[C@H]3O)[C@H]3COC(=O)[C@H]23)OCO4)cc(OC)c1O | -25.1% (inactive) and -14.4% (inactive)
8 | COc1cc(NS(C)(=O)=O)ccc1Nc1c2ccccc2nc2ccccc12 | -24.7% (inactive) and -27.8% (inactive)
9 | N=c1ccn2c(n1)O[C@H]1[C@H](O)[C@@H](CO)O[C@H]12 | -19.6% (inactive)

Same assay, conditions: ICB984 medulloblastoma cells, drug combinations, cisplatin combo, at 0.05 µM, stronger effect = higher value

Row | Structure (SMILES) | inhibition
10 | COc1cc([C@@H]2c3cc4c(cc3[C@@H](O[C@@H]3O[C@@H]5CO[C@@H](c6cccs6)O[C@H]5[C@H](O)[C@H]3O)[C@H]3COC(=O)[C@H]23)OCO4)cc(OC)c1O | -14.7% and -16.3%
11 | COc1cc(NS(C)(=O)=O)ccc1Nc1c2ccccc2nc2ccccc12 | 39.5% and 15.2%
12 | N=c1ccn2c(n1)O[C@H]1[C@H](O)[C@@H](CO)O[C@H]12 | -12.9%

Same assay, conditions: ICB984 medulloblastoma cells, drug combinations, cisplatin combo, at 0.5 µM, stronger effect = higher value

Row | Structure (SMILES) | inhibition
13 | COc1cc([C@@H]2c3cc4c(cc3[C@@H](O[C@@H]3O[C@@H]5CO[C@@H](c6cccs6)O[C@H]5[C@H](O)[C@H]3O)[C@H]3COC(=O)[C@H]23)OCO4)cc(OC)c1O | -25.3% and 3.4%
14 | COc1cc(NS(C)(=O)=O)ccc1Nc1c2ccccc2nc2ccccc12 | -38.9% and -24.5%
15 | N=c1ccn2c(n1)O[C@H]1[C@H](O)[C@@H](CO)O[C@H]12 | -20.7%

Same assay, conditions: ICB984 medulloblastoma cells, drug combinations, cisplatin combo, at 5 µM, stronger effect = higher value

Row | Structure (SMILES) | inhibition
16 | COc1cc([C@@H]2c3cc4c(cc3[C@@H](O[C@@H]3O[C@@H]5CO[C@@H](c6cccs6)O[C@H]5[C@H](O)[C@H]3O)[C@H]3COC(=O)[C@H]23)OCO4)cc(OC)c1O | -14.6% and 1.51%
17 | COc1cc(NS(C)(=O)=O)ccc1Nc1c2ccccc2nc2ccccc12 | -5% and -33%
18 | N=c1ccn2c(n1)O[C@H]1[C@H](O)[C@@H](CO)O[C@H]12 | -55.6%

Same assay, conditions: ICB984 medulloblastoma cells, drug combinations, measured here: 5 uM single agent, at 5 µM, stronger effect = higher value

Row | Structure (SMILES) | inhibition
19 | COc1cc([C@@H]2c3cc4c(cc3[C@@H](O[C@@H]3O[C@@H]5CO[C@@H](c6cccs6)O[C@H]5[C@H](O)[C@H]3O)[C@H]3COC(=O)[C@H]23)OCO4)cc(OC)c1O | -8.36% and -4.68%
20 | COc1cc(NS(C)(=O)=O)ccc1Nc1c2ccccc2nc2ccccc12 | 3.59% and -0.607%
21 | N=c1ccn2c(n1)O[C@H]1[C@H](O)[C@@H](CO)O[C@H]12 | -6.48%

Experiment: growth inhibition, single agents and combos, LFS_MB_1R, cell-based, cisplatin or BGB combos, synergistic combos for chromothripsis tumors (AID 1671452)
Conditions: LFS_MB_1R medulloblastoma cells, at 0.5 µM, stronger effect = higher value

Row | Structure (SMILES) | inhibition
22 | COc1cc([C@@H]2c3cc4c(cc3[C@@H](O[C@@H]3O[C@@H]5CO[C@@H](c6cccs6)O[C@H]5[C@H](O)[C@H]3O)[C@H]3COC(=O)[C@H]23)OCO4)cc(OC)c1O | -4.7% (inactive) and -8.97% (inactive)
23 | COc1cc(NS(C)(=O)=O)ccc1Nc1c2ccccc2nc2ccccc12 | 1.68% (inactive) and -19.1% (inactive)
24 | N=c1ccn2c(n1)O[C@H]1[C@H](O)[C@@H](CO)O[C@H]12 | -7.06% (inactive)

Same assay, conditions: LFS_MB_1R medulloblastoma cells, measured here: combination with BGB IC40, at 0.05 µM, stronger effect = higher value

Row | Structure (SMILES) | inhibition
25 | COc1cc([C@@H]2c3cc4c(cc3[C@@H](O[C@@H]3O[C@@H]5CO[C@@H](c6cccs6)O[C@H]5[C@H](O)[C@H]3O)[C@H]3COC(=O)[C@H]23)OCO4)cc(OC)c1O | 1.41% and -17.3%
26 | COc1cc(NS(C)(=O)=O)ccc1Nc1c2ccccc2nc2ccccc12 | 17.9% and -5.14%
27 | N=c1ccn2c(n1)O[C@H]1[C@H](O)[C@@H](CO)O[C@H]12 | -18.8%

Same assay, conditions: LFS_MB_1R medulloblastoma cells, measured here: combination with cisplatin, at 0.5 µM, stronger effect = higher value

Row | Structure (SMILES) | inhibition
28 | COc1cc([C@@H]2c3cc4c(cc3[C@@H](O[C@@H]3O[C@@H]5CO[C@@H](c6cccs6)O[C@H]5[C@H](O)[C@H]3O)[C@H]3COC(=O)[C@H]23)OCO4)cc(OC)c1O | 10.9% and 4.47%
29 | COc1cc(NS(C)(=O)=O)ccc1Nc1c2ccccc2nc2ccccc12 | 10% and -20.9%
30 | N=c1ccn2c(n1)O[C@H]1[C@H](O)[C@@H](CO)O[C@H]12 | 43.5%

Same assay, conditions: LFS_MB_1R medulloblastoma cells, measured here: combination with cisplatin, at 5 µM, stronger effect = higher value

Row | Structure (SMILES) | inhibition
31 | COc1cc([C@@H]2c3cc4c(cc3[C@@H](O[C@@H]3O[C@@H]5CO[C@@H](c6cccs6)O[C@H]5[C@H](O)[C@H]3O)[C@H]3COC(=O)[C@H]23)OCO4)cc(OC)c1O | 22.9% and 27.7%
32 | COc1cc(NS(C)(=O)=O)ccc1Nc1c2ccccc2nc2ccccc12 | 63.4% and 27.6%
33 | N=c1ccn2c(n1)O[C@H]1[C@H](O)[C@@H](CO)O[C@H]12 | 68.2%

Experiment: growth inhibition, single agents and combos, HTB85, cell-based, BGB or cisplatin IC20 combos, synergistic combos for chromothripsis tumors (AID 1671453);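 note: 0% = vehicle DMSO and 100% = high DMSO killing control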
Conditions: HTB85 osteosarcoma cells, drug combinations, at 0.5 µM, stronger effect = higher value

Row | Structure (SMILES) | inhibition
34 | COc1cc([C@@H]2c3cc4c(cc3[C@@H](O[C@@H]3O[C@@H]5CO[C@@H](c6cccs6)O[C@H]5[C@H](O)[C@H]3O)[C@H]3COC(=O)[C@H]23)OCO4)cc(OC)c1O | 63.9% (inactive) and 81.2% (active)
35 | COc1cc(NS(C)(=O)=O)ccc1Nc1c2ccccc2nc2ccccc12 | 17.3% (inactive) and 24.9% (inactive)
36 | N=c1ccn2c(n1)O[C@H]1[C@H](O)[C@@H](CO)O[C@H]12 | 32.7% (inactive)

From PubChem BioAssay
